Test results taken from PubChem BioAssay AID1159580 (chemical genetic matrix, 2015).
Values joined by “and” are separate entries in the source; they are usually repeats but may differ in a detail not shown here. Equal values may be shown once. Out of some 5,500 compounds screened, about 2,000 (36%) were called active. Roughly 18% stayed inconclusive and do not appear here. No stated cut-off is given here; in the data, active means normalized growth mostly below about 0.91 (no sharp cut-off); inconclusive means no clear call, values can overlap the other calls; inactive means mostly above about 0.92. The list shows a part of the results.

Experiment: chemical genetic growth profiling, strain panel (AID 1159580);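 further: tested at 20 µM; growth read once vehicle control cultures reached saturation at 30 °C; 1 = growth at the plate median or of vehicle wells; lower values mean less growth of the strain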
Conditions: S. cerevisiae deletion strains, growth OD
[1] = locus YAL013W, strain DEP1, active compounds read low
[2] = locus YMR307W, strain GAS1, active compounds read low
[3] = locus YNL128W, strain TEP1, active compounds read low

Measured: normalized growth

NO
inactive: [1] 0.994 | locus YAL040C, strain CLN3, active compounds read low 0.946 | locus YCL061C, strain MRC1 (second series), active compounds read low 1.01 | locus YDR363W, strain ESC2, active compounds read low 0.997 | locus YER002W, strain NOP16, active compounds read low 1.01 | locus YGR229C, strain SMI1, active compounds read low 1.1 | locus YJR075W, strain HOC1, active compounds read low 1.02 | locus YMR263W, strain SAP30, active compounds read low 1.01 | [2] 1.02 | [3] 0.998 | locus YNL153C, strain GIM3, active compounds read low 0.988 | locus YNL175C, strain NOP13, active compounds read low 1.01 | locus YNL197C, strain WHI3, active compounds read low 0.976 | locus YNL224C, strain SQS1, active compounds read low 1 | locus YOR083W, strain WHI5 (second series), active compounds read low 0.946 | locus YPL055C, strain LGE1, active compounds read low 1.01 | locus YPL241C, strain CIN2, active compounds read low 1

COC(=O)C[C@H]1C(C)(C)C(=O)[C@@H]2CC3C4=CC(=O)O[C@@H](c5ccoc5)[C@]4(C)CCC3[C@@]1(C)C2=O (stereo not given in full)
inactive: [1] 0.98 | locus YAL021C, strain ccr4, active compounds read low 0.967 | locus YAL026C, strain drs2, active compounds read low 0.969 | locus YAL030W, strain snc1, active compounds read low 0.979 | locus YBL061C, strain skt5, active compounds read low 0.985 | locus YBR009C, strain hhf1, active compounds read low 0.985 | locus YBR021W, strain FUR4, active compounds read low 0.998 | locus YBR023C, strain chs3, active compounds read low 0.99 | locus YBR171W, strain sec66, active compounds read low 0.995 | locus YBR229C, strain ROT2, active compounds read low 0.944 | locus YBR231C, strain swc5, active compounds read low 0.998 | locus YBR279W, strain paf1, active compounds read low 0.996 | locus YCL011C, strain gbp2, active compounds read low 0.988 | locus YCL016C, strain dcc1, active compounds read low 0.989 | locus YCL029C, strain bik1, active compounds read low 0.973 | locus YCL061C, strain MRC1, active compounds read low 0.976 | locus YCL069W, strain vba3, active compounds read low 0.99 | locus YCR088W, strain abp1, active compounds read low 0.98 | locus YDL005C, strain med2, active compounds read low 0.978 | locus YDL035C, strain GPR1, active compounds read low 0.959 | locus YDL040C, strain nat1, active compounds read low 0.99 | locus YDL074C, strain BRE1, active compounds read low 0.954 | locus YDL101C, strain DUN1, active compounds read low 0.987 | locus YDL185W, strain tfp1, active compounds read low 0.954 | locus YDL192W, strain arf1, active compounds read low 0.985 | locus YDR001C, strain nth1, active compounds read low 0.975 | locus YDR069C, strain doa4, active compounds read low 0.977 | locus YDR101C, strain arx1, active compounds read low 0.985 | locus YDR137W, strain rgp1, active compounds read low 0.947 | locus YDR159W, strain sac3, active compounds read low 0.97 | locus YDR162C, strain NBP2, active compounds read low 0.96 | locus YDR195W, strain ref2 0.972 | locus YDR297W, strain sur2, active compounds read low 1.05 | locus YDR318W, strain mcm21, active compounds read low 0.98 | locus YDR334W, strain swr1, active compounds read low 0.972 | locus YDR335W, strain msn5, active compounds read low 0.983 | locus YDR388W, active compounds read low 0.988 | locus YDR392W, strain spt3, active compounds read low 0.993 | locus YDR502C, strain sam2, active compounds read low 0.995 | locus YEL003W, strain gim4, active compounds read low 0.989 | locus YEL037C, strain rad23, active compounds read low 0.985 | locus YEL061C, strain CIN8 (second series), active compounds read low 0.982 | locus YEL061C, strain CIN8, active compounds read low 0.978 | locus YER015W, strain faa2, active compounds read low 0.999 | locus YER016W, strain bim1, active compounds read low 0.985 | locus YER110C, active compounds read low 0.964 | locus YER111C, strain swi4, active compounds read low 0.978 | locus YER155C, strain BEM2 (second series), active compounds read low 0.978 | locus YER155C, strain BEM2, active compounds read low 0.995 | locus YER167W, strain BCK2, active compounds read low 0.978 | locus YFR010W, strain ubp6, active compounds read low 0.964 | locus YGL078C, strain dbp3, active compounds read low 0.97 | locus YGL086W, strain mad1, active compounds read low 0.975 | locus YGL167C, strain pmr1, active compounds read low 0.977 | locus YGL173C, strain kem1, active compounds read low 0.982 | locus YGL227W, strain vid30, active compounds read low 0.99 | locus YGL240W, strain doc1, active compounds read low 1 | locus YGL248W, strain PDE1, active compounds read low 0.971 | locus YGL253W, strain hxk2, active compounds read low 0.98 | locus YGR135W, strain pre9, active compounds read low 1.04 | locus YGR252W, strain gcn5, active compounds read low 1.04 | locus YHR013C, strain ard1, active compounds read low 0.983 | locus YHR027C, strain rpn1, active compounds read low 0.979 | locus YHR030C, strain SLT2, active compounds read low 0.979 and 0.991 | locus YHR079C, strain IRE1 (second series), active compounds read low 0.969 | locus YHR079C, strain IRE1, active compounds read low 0.979 | locus YHR094C, strain hxt1, active compounds read low 0.97 | locus YHR129C, strain ARP1, active compounds read low 0.987 | locus YHR142W, strain chs7, active compounds read low 0.983 | locus YHR200W, strain rpn10, active compounds read low 0.981 | locus YIL066C, strain RNR3, active compounds read low 0.952 | locus YIL073C, strain SPO22, active compounds read low 0.957 | locus YIL125W, strain kgd1, active compounds read low 0.982 | locus YIR030C, strain dcg1, active compounds read low 0.985 | locus YJL092W, strain hpr5, active compounds read low 0.981 | locus YJL095W, strain BCK1 (second series), active compounds read low 0.983 | locus YJL095W, strain BCK1, active compounds read low 1.01 and 0.983 | locus YJL115W, strain asf1, active compounds read low 0.964 | locus YJL129C, strain trk1, active compounds read low 0.965 | locus YJL134W, strain LCB3, active compounds read low 0.97 | locus YJL154C, strain vps35, active compounds read low 0.99 | locus YJL164C, strain tpk1, active compounds read low 0.988 | locus YJL166W, strain qcr8, active compounds read low 0.989 | locus YJL168C, strain set2, active compounds read low 0.991 | locus YJL187C, strain SWE1 (second series), active compounds read low 0.993 | locus YJL187C, strain SWE1, active compounds read low 0.998 | locus YJR066W, strain TOR1, active compounds read low 0.943 | locus YKL009W, strain mrt4, active compounds read low 0.956 | locus YKL068W, active compounds read low 0.979 | locus YKL085W, strain MDH1 (second series), active compounds read low 0.986 | locus YKL085W, strain MDH1, active compounds read low 0.986 | locus YKL160W, strain elf1, active compounds read low 0.992 | locus YKL190W, strain CNB1, active compounds read low 0.98 | locus YKR001C, strain vps1, active compounds read low 0.979 | locus YKR026C, strain gcn3, active compounds read low 0.984 | locus YKR091W, strain srl3, active compounds read low 0.984 | locus YLL001W, strain dnm1, active compounds read low 0.979 | locus YLL026W, active compounds read low 0.982 | locus YLL041C, strain sdh2, active compounds read low 0.978 | locus YLR027C, strain aat2, active compounds read low 1 | locus YLR039C, strain RIC1, active compounds read low 0.902 | locus YLR058C, strain SHM2, active compounds read low 0.961 | locus YLR102C, strain apc9, active compounds read low 0.979 | locus YLR113W, strain HOG1, active compounds read low 1 | locus YLR221C, strain rsa3, active compounds read low 0.992 | locus YLR258W, strain gsy2, active compounds read low 0.981 | locus YLR262C, strain YPT6 (second series), active compounds read low 0.982 | locus YLR262C, strain YPT6, active compounds read low 0.916 | locus YLR268W, strain sec22, active compounds read low 0.997 | locus YLR320W, strain mms22, active compounds read low 0.982 | locus YLR330W, strain CHS5, active compounds read low 0.983 | locus YLR342W, strain FKS1 (second series), active compounds read low 1.02 | locus YLR342W, strain FKS1, active compounds read low 0.99 | locus YLR357W, strain rsc2, active compounds read low 0.977 | locus YLR370C, strain arc18, active compounds read low 0.987 | locus YLR371W, strain rom2, active compounds read low 0.981 | locus YLR384C, strain iki3, active compounds read low 0.983 | locus YLR418C, strain cdc73, active compounds read low 1 | locus YML016C, strain PPZ1, active compounds read low 0.978 | locus YML032C, strain rad52, active compounds read low 0.945 | locus YML120C, strain ndi1, active compounds read low 0.992 | locus YML124C, strain tub3, active compounds read low 0.994 | locus YMR058W, strain fet3, active compounds read low 0.969 | locus YMR078C, strain ctf18, active compounds read low 0.958 | locus YMR125W, strain sto1, active compounds read low 0.973 | locus YMR129W, active compounds read low 0.993 | locus YMR205C, strain PFK2, active compounds read low 0.977 | locus YMR223W, strain ubp8, active compounds read low 1 | locus YMR231W, strain pep5, active compounds read low 0.968 | [2] 1.01 | locus YNL067W, strain RPL9B, active compounds read low 1.01 | locus YNL071W, strain lat1, active compounds read low 0.979 | [3] 0.945 | locus YNL183C, strain NPR1, active compounds read low 0.972 | locus YNL209W, strain ssb2, active compounds read low 0.989 | locus YNL233W, strain BNI4, active compounds read low 1.02 | locus YNL248C, strain rpa49, active compounds read low 0.967 | locus YNL250W, strain rad50, active compounds read low 0.98 | locus YNL271C, strain bni1, active compounds read low 0.976 | locus YNL298W, strain CLA4, active compounds read low 0.962 | locus YNL307C, strain MCK1, active compounds read low 0.978 | locus YNL322C, strain KRE1 (second series), active compounds read low 0.995 | locus YNL322C, strain KRE1, active compounds read low 0.981 | locus YNR049C, strain mso1, active compounds read low 0.976 | locus YNR052C, strain pop2, active compounds read low 0.989 | locus YOL006C, strain TOP1, active compounds read low 0.934 | locus YOL012C, strain htz1 0.856 | locus YOL147C, strain pex11, active compounds read low 0.969 | locus YOR001W, strain rrp6, active compounds read low 0.962 | locus YOR061W, strain CKA2, active compounds read low 0.964 | locus YOR069W, strain VPS5, active compounds read low 0.988 | locus YOR070C, strain gyp1, active compounds read low 0.982 | locus YOR080W, strain dia2, active compounds read low 0.983 | locus YOR083W, strain WHI5, active compounds read low 0.989 | locus YOR106W, strain vam3, active compounds read low 0.99 | locus YOR136W, strain idh2, active compounds read low 0.971 | locus YOR144C, strain elg1, active compounds read low 0.996 | locus YOR184W, strain ser1, active compounds read low 0.948 | locus YOR231W, strain MKK1, active compounds read low 0.984 | locus YOR265W, strain rbl2, active compounds read low 0.986 | locus YOR270C, strain vph1, active compounds read low 0.925 | locus YOR290C, strain snf2, active compounds read low 1 | locus YOR316C, strain cot1, active compounds read low 0.982 | locus YPL051W, strain arl3, active compounds read low 1.03 | locus YPL078C, strain atp4, active compounds read low 0.985 | locus YPL106C, strain sse1, active compounds read low 0.994 | locus YPL240C, strain hsp82, active compounds read low 0.984 | locus YPL256C, strain CLN2, active compounds read low 0.967 | locus YPR119W, strain clb2, active compounds read low 0.99 | locus YPR141C, strain kar3, active compounds read low 0.988 | locus YPR163C, strain tif3, active compounds read low 0.985 | locus YPR167C, strain met16, active compounds read low 0.982 | strain wtn01, active compounds read low 0.967
